Columns and labels:
Experiment in all cases: relative growth (AUC of 72 h growth curve relative to DMSO control, dAUC) (ratio); higher = more growth (less inhibition), active = hit call of the paper
Settings in all cases: 20 µM;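 active = growth AUC significantly below the DMSO wells by Dunnett test; inactive = the rest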
[1] = test system: Aeromonas 1 (Aeromonas sp. AE235)
Method in brief: (§1)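 Whole sediment communities and bacterial isolates from Icelandic stream sediments and Silwood Park soil were brought to carrying capacity in Luria–Bertani medium. They were then diluted 1:100 into 96-well plates with each chemical at 20 µM in 1% DMSO, and A600 was recorded every hour for 72 h. The area under each growth curve, integrated by spline, was averaged across three biological replicates. This figure, divided by the mean of the DMSO controls, gives relative growth (dAUC).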

[2] = test system: Aeromonas 2 (Aeromonas sobria)
Method in brief: as §1

[3] = test system: Aeromonas 3 (Aeromonas popoffii)
Method in brief: as §1

[4] = test system: Argrobacterium 1 (Agrobacterium sp.)
Method in brief: as §1

[5] = test system: Arthrobacter 1 (Arthrobacter humicola)
Method in brief: as §1

[6] = test system: Arthrobacter 2 (Arthrobacter humicola)
Method in brief: as §1

[7] = test system: Arthrobacter 3 (Arthrobacter sp.)
Method in brief: as §1

Community 10 = test system: Community 10
Method in brief: as §1

Community 4 = test system: Community 4
Method in brief: as §1

Community 6 = test system: Community 6
Method in brief: as §1

Measured: relative growth

COc1cc(C)c(C(=O)c2c(OC)ccc(Br)c2C)c(OC)c1OC
inactive: [1] 1.07 | [2] 1.03 | [3] 1.1 | [4] 1.04 | [5] 1.15 | [6] 0.768 | [7] 0.949 | Community 10 0.986 | Community 4 1.1 | Community 6 1.05

Nc1c(Cl)c(F)nc(OCC(=O)O)c1Cl
inactive: [1] 0.974 | [2] 1 | [3] 0.991 | [4] 1.03 | [5] 1.1 | [6] 1.02 | [7] 0.991 | Community 10 0.976 | Community 4 1.07 | Community 6 1.01

Cc1c(COC(=O)[C@@H]2[C@H](/C=C(\Cl)C(F)(F)F)C2(C)C)cccc1-c1ccccc1 (racemic)
inactive: [1] 0.988 | [2] 0.992 | [3] 1.05 | [4] 1.06 | [5] 1.17 | [6] 0.833 | [7] 0.786 | Community 10 0.993 | Community 4 0.998 | Community 6 1.05

CCOP(=S)(OCC)Oc1nc(Cl)c(Cl)cc1Cl
inactive: [1] 1.05 | [2] 1 | [3] 1.06 | [4] 0.979 | [5] 1.04 | [6] 0.994 | [7] 1.08 | Community 10 0.928 | Community 4 0.974 | Community 6 0.953

CSc1nc(NC(C)C)nc(NC(C)C)n1
inactive: [1] 0.966 | [2] 0.971 | [3] 0.983 | [4] 1.03 | [5] 1.03 | [6] 0.956 | [7] 1.07 | Community 10 0.857 | Community 4 0.933 | Community 6 0.922

O=C(Nc1ccc(F)cc1F)c1cccnc1Oc1cccc(C(F)(F)F)c1
inactive: [1] 1.03 | [2] 0.98 | [3] 1.01 | [4] 1.02 | [5] 1.06 | [6] 1 | [7] 1.07 | Community 10 0.942 | Community 4 1.08 | Community 6 0.987

CC1(C)C(C=C(Cl)Cl)C1C(=O)OC(C#N)c1cccc(Oc2ccccc2)c1 (stereo not given)
inactive: [1] 0.976 | [2] 1.04 | [3] 1.08 | [4] 1.07 | [5] 1.28 | [6] 0.971 | [7] 1.03 | Community 10 1.21 | Community 4 1.1 | Community 6 1.12

N#Cc1c(Cl)c(Cl)c(Cl)c(C#N)c1Cl
inactive: [1] 1.04 | [2] 0.898 | [3] 1.01 | [4] 0.958 | Community 10 0.896 | Community 4 1.08 | Community 6 0.965
active: [5] 0.567 | [6] 0.136 | [7] 0.599

N#Cc1sc2c(=O)c3ccccc3c(=O)c=2sc1C#N
inactive: [1] 0.852 | [2] 0.905 | [3] 1.07 | [4] 1.09 | Community 10 1.16 | Community 4 1.12 | Community 6 1.12
active: [5] 0.649 | [6] 0.193 | [7] 0.557

Cc1nc(N(C)C)nc(OC(=O)N(C)C)c1C
inactive: [1] 0.991 | [2] 0.948 | [3] 0.968 | [4] 0.962 | [5] 0.924 | [6] 0.847 | [7] 0.932 | Community 10 0.979 | Community 4 0.871 | Community 6 0.942

CCC(C)(C)C(=O)OC1=C(c2ccc(Cl)cc2Cl)C(=O)OC12CCCCC2
inactive: [1] 0.99 | [2] 0.957 | [3] 1 | [4] 1.01 | [5] 0.721 | [6] 0.892 | [7] 0.892 | Community 10 0.839 | Community 4 1.03 | Community 6 1.08

CNC(=O)Oc1cccc2ccccc12
inactive: [1] 0.941 | [2] 0.918 | [3] 0.921 | [4] 1.09 | [5] 0.924 | [6] 1.07 | [7] 1.14 | Community 10 0.847 | Community 4 0.976 | Community 6 1.01

CC1(C)[C@H](/C=C(\Cl)C(F)(F)F)[C@@H]1C(=O)OC(C#N)c1cccc(Oc2ccccc2)c1 (stereo not given in full)
inactive: [1] 0.951 | [2] 0.993 | [3] 1.04 | [4] 1.07 | [5] 1.28 | [6] 0.838 | [7] 0.955 | Community 10 0.816 | Community 4 0.998 | Community 6 1.03

N#Cc1c[nH]cc1-c1cccc2c1OC(F)(F)O2
inactive: [1] 0.982 | [2] 0.92 | [3] 0.986 | [4] 0.99 | [5] 0.868 | [6] 0.824 | [7] 0.882 | Community 10 0.855 | Community 4 0.977 | Community 6 0.93

CC1(C)C(C=C(Cl)Cl)C1C(=O)OC(C#N)c1ccc(F)c(Oc2ccccc2)c1 (stereo not given)
inactive: [1] 0.997 | [2] 1 | [3] 1.07 | [4] 1.03 | [5] 1.19 | [6] 0.879 | [7] 0.946 | Community 10 0.911 | Community 4 0.954 | Community 6 0.928

CCCC1COC(Cn2cncn2)(c2ccc(Cl)cc2Cl)O1 (stereo not given)
inactive: [1] 0.966 | [2] 0.949 | [3] 0.971 | [4] 0.999 | [5] 0.991 | [6] 0.797 | [7] 0.751 | Community 10 0.868 | Community 4 0.89 | Community 6 0.917

Clc1ccc(C(c2ccc(Cl)cc2)C(Cl)(Cl)Cl)cc1
active: [5] 0.353 | [6] 0.211 | [7] 0.316
inactive: [1] 0.999 | [2] 0.972 | [3] 0.973 | [4] 1.02 | Community 10 0.832 | Community 4 0.976 | Community 6 0.983

CC(C1CC1)C(O)(Cn1cncn1)c1ccc(Cl)cc1 (stereo not given)
inactive: [1] 0.97 | [2] 0.942 | [3] 0.964 | [4] 1.09 | [5] 0.89 | [6] 0.961 | [7] 0.944 | Community 10 1.02 | Community 4 1.01 | Community 6 1.02

N#CC(CCc1ccc(Cl)cc1)(Cn1cncn1)c1ccccc1 (stereo not given)
inactive: [1] 0.938 | [2] 0.936 | [3] 1.01 | [4] 0.968 | [5] 0.81 | Community 10 1.09 | Community 4 0.946 | Community 6 0.958
active: [6] 0.555 | [7] 0.666

CC(C)N(C)S(=O)(=O)NC(=O)c1cc(-n2c(=O)cc(C(F)(F)F)n(C)c2=O)c(F)cc1Cl
inactive: [1] 0.995 | [2] 1.02 | [3] 1.01 | [4] 1.03 | [5] 1.1 | [6] 1.01 | [7] 1.07 | Community 10 0.909 | Community 4 1.13 | Community 6 1.03

CCCN(CCC)C(=O)SCc1ccccc1
inactive: [1] 1.03 | [2] 1.02 | [3] 1 | [4] 1.04 | [5] 1.05 | [6] 0.932 | [7] 1.02 | Community 10 0.888 | Community 4 0.997 | Community 6 0.996

CN/C(=N/CC1CCOC1)N[N+](=O)[O-] (stereo not given)
inactive: [1] 1 | [2] 1.02 | [3] 1.05 | [4] 1.02 | [5] 1.01 | [6] 1.03 | [7] 0.998 | Community 10 0.953 | Community 4 1.09 | Community 6 1

COP(=S)(OC)SCN1C(=O)c2ccccc2C1=O
inactive: [1] 1.02 | [2] 1.03 | [3] 1.01 | [4] 0.987 | [5] 0.962 | [6] 0.748 | [7] 1.09 | Community 10 1 | Community 4 1.02 | Community 6 1.03

CCOCn1c(-c2ccc(Cl)cc2)c(C#N)c(Br)c1C(F)(F)F
inactive: [1] 0.988 | [2] 0.989 | [3] 1.01 | [4] 0.978 | [5] 1.14 | [6] 0.829 | [7] 0.987 | Community 10 0.934 | Community 4 1.07 | Community 6 0.99

CC1=NNC(=O)N(/N=C/c2cccnc2)C1
inactive: [1] 1.04 | [2] 1.04 | [3] 1.04 | [4] 0.954 | [5] 1.13 | [6] 1.13 | [7] 1.05 | Community 10 0.983 | Community 4 1.1 | Community 6 1.14

CN/C(=N\[N+](=O)[O-])NCc1cnc(Cl)s1
inactive: [1] 1 | [2] 0.976 | [3] 0.985 | [4] 0.98 | [5] 0.983 | [6] 0.841 | [7] 0.873 | Community 10 0.931 | Community 4 0.981 | Community 6 0.914

Cc1cc(C(C#N)c2ccc(Cl)cc2)c(Cl)cc1NC(=O)c1cc(I)cc(I)c1O (stereo not given)
inactive: [1] 0.979 | [3] 0.96 | [4] 0.833 | Community 10 0.677
active: [2] 0.788 | [5] 0.0129 | [6] 0.011 | [7] 0.0114 | Community 4 0.631 | Community 6 0.454

COc1ncc(F)c2nc(S(=O)(=O)Nc3c(F)cccc3F)nn12
inactive: [1] 1.06 | [2] 1.02 | [3] 1.07 | [4] 0.953 | [5] 1.03 | [6] 1.11 | [7] 1.03 | Community 10 1.04 | Community 4 1.05 | Community 6 1.05

COc1cccc(C(=O)NN(C(=O)c2cc(C)cc(C)c2)C(C)(C)C)c1C
inactive: [1] 0.951 | [2] 0.969 | [3] 0.979 | [4] 0.982 | [5] 0.98 | [6] 0.884 | [7] 1.02 | Community 10 0.786 | Community 4 0.822 | Community 6 0.89

— the supplement of paper PMC12067926
